The source of these data is PubChem BioAssay AID1511 (Johns Hopkins Ion Channel Center, 2009).

Screen size: about 310,000 compounds; about 1,600 (0.52%) were called active. Many of the other results were omitted from the sample, so actives are more common in it than they were. Values without a mark were called inactive.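 How the source made its calls: active means activation above the mean of controls blocked by dofetilide plus 5 SD; inactive means the rest.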

Sequence of Voltage-gated inwardly rectifying potassium channel KCNH2 (Homo sapiens) (Q12809 whole entry, looked up): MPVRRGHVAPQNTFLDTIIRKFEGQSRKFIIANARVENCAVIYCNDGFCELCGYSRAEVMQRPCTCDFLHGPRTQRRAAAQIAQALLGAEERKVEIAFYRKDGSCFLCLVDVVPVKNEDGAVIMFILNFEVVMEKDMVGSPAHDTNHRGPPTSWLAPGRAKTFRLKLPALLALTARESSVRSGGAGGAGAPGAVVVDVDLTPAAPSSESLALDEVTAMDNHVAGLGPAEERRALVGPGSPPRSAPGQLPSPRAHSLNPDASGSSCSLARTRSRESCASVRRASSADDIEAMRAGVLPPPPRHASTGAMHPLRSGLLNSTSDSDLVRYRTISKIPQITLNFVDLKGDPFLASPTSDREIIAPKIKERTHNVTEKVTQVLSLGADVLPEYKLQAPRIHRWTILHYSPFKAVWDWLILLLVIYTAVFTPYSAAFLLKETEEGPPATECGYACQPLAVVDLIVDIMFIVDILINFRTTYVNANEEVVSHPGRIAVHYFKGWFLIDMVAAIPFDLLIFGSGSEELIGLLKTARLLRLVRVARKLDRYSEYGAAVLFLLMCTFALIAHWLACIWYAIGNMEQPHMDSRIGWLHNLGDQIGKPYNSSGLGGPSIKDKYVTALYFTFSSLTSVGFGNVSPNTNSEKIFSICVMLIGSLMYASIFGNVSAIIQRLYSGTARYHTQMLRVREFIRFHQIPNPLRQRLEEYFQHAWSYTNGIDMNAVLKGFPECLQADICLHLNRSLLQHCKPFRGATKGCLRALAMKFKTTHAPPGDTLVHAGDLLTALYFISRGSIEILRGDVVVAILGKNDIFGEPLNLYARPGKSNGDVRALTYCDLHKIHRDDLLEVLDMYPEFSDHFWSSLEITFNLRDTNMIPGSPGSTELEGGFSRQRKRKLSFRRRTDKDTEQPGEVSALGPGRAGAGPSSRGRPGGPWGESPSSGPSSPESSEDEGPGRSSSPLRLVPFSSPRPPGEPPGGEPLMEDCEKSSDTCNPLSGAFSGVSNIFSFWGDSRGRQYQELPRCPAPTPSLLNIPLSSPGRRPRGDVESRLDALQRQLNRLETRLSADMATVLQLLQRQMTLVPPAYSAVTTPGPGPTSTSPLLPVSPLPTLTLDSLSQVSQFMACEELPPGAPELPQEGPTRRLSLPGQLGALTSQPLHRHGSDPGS

The assay has as its target Voltage-gated inwardly rectifying potassium channel KCNH2 (Homo sapiens) (UniProt Q12809). The assay is described as follows: hERG rescue from dofetilide block, primary screen, cell-based, CHO-hERG, FluxOR thallium flux, dofetilide IC70 (AID 1511).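 Further: thallium influx through hERG after potassium depolarization seen as dye fluorescence rise.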 To be noted: dofetilide IC70 present, at 10 µM, active compounds read high.
Turning to `O=C(Cn1cnc2ccccc2c1=O)Nc1cccc(S(=O)(=O)N2CCCCC2)c1`, the activation (rescue from dofetilide block), less the hit threshold is -13.8%.

Regarding `COc1ccc(Cl)cc1C(=O)NNC(=S)NC(=O)/C=C/c1ccco1`, the activation (rescue from dofetilide block), less the hit threshold was 34.2% (active).

In the case of `Cn1c(SCC(=O)N2CCOCC2)nnc1-c1ccc2ncccc2c1`, the activation (rescue from dofetilide block), less the hit threshold is -4.81%.

`N#Cc1c(NC(=O)CSc2nc3ccccc3c(=O)n2Cc2ccco2)sc2c1CCCC2`: the activation (rescue from dofetilide block), less the hit threshold was -16.4%.

Consider `CCCCOC(=O)c1ccc(NC(c2ccc(C)cc2)P(=O)(OC)OC)cc1` (stereo unspecified), for which the activation (rescue from dofetilide block), less the hit threshold was -14.4%.

Take `CC1CC(C)CN(C(=O)CSc2ccsc2[N+](=O)[O-])C1` (stereo unspecified): the activation (rescue from dofetilide block), less the hit threshold was -2.19%.

In the case of `Cc1cc(Br)ccc1NC(=S)NC1CCCC1`, the activation (rescue from dofetilide block), less the hit threshold was -9.68%.

As for `NC1=NN(c2cccc(C(=O)O)c2)C(=O)C1`, the activation (rescue from dofetilide block), less the hit threshold is -7.19%.

Regarding `Cn1c(SCC(=O)N2CCOCC2)nnc1-c1ccc(NC(=O)c2ccccc2F)cc1`, the activation (rescue from dofetilide block), less the hit threshold was 6.37% (active).

With `CS(=O)(=O)N(CC(=O)NC1CCCC1)Cc1ccc(F)cc1`, the activation (rescue from dofetilide block), less the hit threshold is 1.73%.

`COC(=O)C(C)N=Cc1ccccc1` (stereo unspecified): the activation (rescue from dofetilide block), less the hit threshold was -14%.

In the case of `CCOC(=O)C1=C(C)Nc2sc(C(=O)c3ccc(Br)cc3)c(N)c2C1c1ccc(C(=O)OC)cc1` (stereo unspecified), the activation (rescue from dofetilide block), less the hit threshold is -8.23%.

Take `CC(=O)Cc1nsc(NC(=O)c2ccc(Cl)cc2Cl)n1`: the activation (rescue from dofetilide block), less the hit threshold was -13.1%.

For `Cc1ccc(NC(=O)CSCC(=O)NC2CCCCC2)cc1`, the activation (rescue from dofetilide block), less the hit threshold was -3.26%.

In the case of `O=C(NC1CCCC1)C(c1c(F)cccc1Cl)N(C(=O)c1csnn1)C1CC1` (stereo unspecified), the activation (rescue from dofetilide block), less the hit threshold was -2.39%.

On to `CC(N=Cc1nc(-c2ccccc2)oc1O)c1ccccc1` (stereo unspecified), for which the activation (rescue from dofetilide block), less the hit threshold is -4.74%.

In the case of `O=C1c2ccccc2C(=O)N1Cc1cc(-c2ccccc2Cl)no1`, the activation (rescue from dofetilide block), less the hit threshold was 11.4% (active).

For the compound `COc1ccc(CN2CCOC2=O)cc1OC`, the activation (rescue from dofetilide block), less the hit threshold is -6.78%.

Regarding `COc1ccc(COC(=O)N/N=C(\C)CC(=O)Nc2ccc(Cl)cc2)cc1`, the activation (rescue from dofetilide block), less the hit threshold is -11.8%.

Regarding `COC(=O)c1cn(C)c2ccc(S(=O)(=O)N3CC(C)CC(C)C3)cc2c1=O` (stereo unspecified), the activation (rescue from dofetilide block), less the hit threshold is -10.9%.

Consider `CCOC(=O)c1c(NC(=S)NC)sc2c1CCCC2`, for which the activation (rescue from dofetilide block), less the hit threshold was 28.9% (active).

As to `Cc1cc(C)cc(NC(=O)NC2CCCCCCC2)c1`, the activation (rescue from dofetilide block), less the hit threshold is -9%.

Turning to `Cc1ccc(N2C(=O)C3N=NN(CC(=O)N4N=C(c5cccc6ccccc56)CC4c4ccccc4)C3C2=O)cc1` (stereo unspecified), the activation (rescue from dofetilide block), less the hit threshold is -4.02%.

As to `O=C(COC(=O)c1cnc(Cl)c(Cl)c1)NCc1ccco1`, the activation (rescue from dofetilide block), less the hit threshold is 40.4% (active).

With `Cc1ccc(NC(=O)CCC(=O)c2ccc(Br)cc2)cc1`, the activation (rescue from dofetilide block), less the hit threshold is 1.34%.

In the case of `COc1ccc(-c2cn(-c3ccc(OC)cc3)c(=S)[nH]2)cc1`, the activation (rescue from dofetilide block), less the hit threshold was -3.47%.

Take `O=c1c2cc(Br)ccc2nc(-c2cccc(Cl)c2)n1O`: the activation (rescue from dofetilide block), less the hit threshold was 59% (active).

Take `CC(C)C(=O)Nc1ccc(C(=O)NNC(=O)c2cccs2)cc1`: the activation (rescue from dofetilide block), less the hit threshold is -4.59%.

Consider `CCOC(=O)c1c(NC(=O)C2(C)Cc3ccccc3C(=O)O2)sc2c1CCCC2` (stereo unspecified), for which the activation (rescue from dofetilide block), less the hit threshold is -5.83%.

Consider `CCNC(=S)Nc1ccc(OC(F)(F)F)cc1`, for which the activation (rescue from dofetilide block), less the hit threshold was -17.9%.

`OC(c1nnc(-c2ccccc2)o1)c1cccs1` (stereo unspecified): the activation (rescue from dofetilide block), less the hit threshold was -10.2%.

Regarding `O=C(N/N=C/c1cccnc1)c1cc2ccccc2cc1O`, the activation (rescue from dofetilide block), less the hit threshold is -0.07%.

For `CC1(C)Cc2cccc(OCC(=O)Nc3nccs3)c2O1`, the activation (rescue from dofetilide block), less the hit threshold was 7.68% (active).

With `Cc1cccc(NC(=O)c2ccc3ccccc3n2)n1`, the activation (rescue from dofetilide block), less the hit threshold is -1.08%.

As for `CCCC(C(=O)N1CCOCC1)N1C(=O)C2C3C=CC(C3)C2C1=O` (stereo unspecified), the activation (rescue from dofetilide block), less the hit threshold was 4.64% (active).

As to `CSc1ncccc1C(=O)Nc1nc2ccc(F)cc2s1`, the activation (rescue from dofetilide block), less the hit threshold is -5.7%.

As to `Cc1cccc(C(=O)NC(=S)N(C)C2CCCCC2)c1`, the activation (rescue from dofetilide block), less the hit threshold is 11.6% (active).

`CCc1cc2c(=O)c(-c3ccon3)c(N)oc2cc1OC`: the activation (rescue from dofetilide block), less the hit threshold was 5.25% (active).

Consider `CCN(CC)CCCNC(=O)c1c(O)c2cc(F)cc3c2n(c1=O)C(C)CC3` (stereo unspecified), for which the activation (rescue from dofetilide block), less the hit threshold is -2.1%.

Consider `O=C(NCC1CC1)c1onc(CSc2ccccc2)c1C(=O)NCC1CC1`, for which the activation (rescue from dofetilide block), less the hit threshold is -9.81%.

Take `Cc1cccc(NC(=S)NCCN(C2CCCCC2)C2CCCC2)c1`: the activation (rescue from dofetilide block), less the hit threshold is -7.92%.

In the case of `CCOC(=O)c1cccc(NC(=O)CN(c2ccc(C)cc2)S(=O)(=O)c2c(C)noc2C)c1`, the activation (rescue from dofetilide block), less the hit threshold was -0.14%.

Turning to `CC(C)c1ccc(S(=O)(=O)NC2CCCC2)cc1`, the activation (rescue from dofetilide block), less the hit threshold is -6%.

For the compound `N#Cc1c(-c2ccccc2)cc(-c2ccccc2)nc1SCC(=O)O`, the activation (rescue from dofetilide block), less the hit threshold was -12.9%.

Consider `Cc1ccc(NC(=O)C(CC(=O)O)C2CCCO2)c(C)c1` (stereo unspecified), for which the activation (rescue from dofetilide block), less the hit threshold was -3.96%.

For the compound `O=C1CCCc2c1nc(-c1cccc(Cl)c1)n2O`, the activation (rescue from dofetilide block), less the hit threshold is -10.5%.

As to `CCN1CCc2nc(NC(=O)c3cc(F)c(F)cc3Cl)sc2C1`, the activation (rescue from dofetilide block), less the hit threshold is 15.1% (active).

In the case of `NC(=O)Cc1ccc2c(c1)[nH]c1ccccc12`, the activation (rescue from dofetilide block), less the hit threshold was -8.6%.

With `O=C1NC(c2ccccc2)Oc2ccccc21` (stereo unspecified), the activation (rescue from dofetilide block), less the hit threshold is -10.1%.

In the case of `Cc1nc(N2CCOCC2)sc1C(=O)NN`, the activation (rescue from dofetilide block), less the hit threshold is 4.6% (active).

Turning to `Cc1ccc(NC(=O)CSc2nnc(CNC(=O)c3ccccc3F)o2)cc1Cl`, the activation (rescue from dofetilide block), less the hit threshold was -8.43%.

Regarding `O=C(CSc1ccccn1)N1CCN(S(=O)(=O)c2ccc(Cl)cc2)CC1`, the activation (rescue from dofetilide block), less the hit threshold was -10.1%.

With `CCCCCN1CC(O)=C(c2ccccc2)C1=N`, the activation (rescue from dofetilide block), less the hit threshold was 5.35% (active).

For `CCCCOC(=O)NCN1C(=O)C2C3C=CC(C3)C2C1=O` (stereo unspecified), the activation (rescue from dofetilide block), less the hit threshold was -3.35%.

Regarding `O=c1[nH]c(/C=C\c2cccc(C(F)(F)F)c2)nc(O)c1[N+](=O)[O-]`, the activation (rescue from dofetilide block), less the hit threshold is -0.14%.

In the case of `COCCCNC(=O)/C(C#N)=C/c1c(N2CCCCCC2)nc2ccccn2c1=O`, the activation (rescue from dofetilide block), less the hit threshold was -4.19%.

For the compound `CCC1(C)Cc2c(sc3nc(SC)[nH]c(=O)c23)CO1` (stereo unspecified), the activation (rescue from dofetilide block), less the hit threshold was -9.23%.

For `CN(C)CCCn1c(=O)n(Cc2ccccc2)c(=O)c2c3c(sc21)CCCCC3`, the activation (rescue from dofetilide block), less the hit threshold was -10.2%.

For `CCCCCN1CC(O)=C(c2nc(-c3ccc(Cl)cc3)cs2)C1=N`, the activation (rescue from dofetilide block), less the hit threshold was -8.57%.

`N=c1oc2ccccc2cc1C(=O)N/N=C/c1ccccc1`: the activation (rescue from dofetilide block), less the hit threshold is -8.66%.

In the case of `O=C(CCl)Nc1cccc(CP(=O)(c2ccccc2)c2ccccc2)c1`, the activation (rescue from dofetilide block), less the hit threshold is -8.43%.
